# Measurements taken from the supplement of paper PMC7695840.
# Structures can show the parent of a compound that is named as a salt.
# Test system: Staphylococcus aureus MW2 delta-mecA (mecA-)
# Test: normalized GFP fluorescence (growth of mecA- strain) (fraction of control range); higher = more growth of mecA- strain
# Conditions: compound concentration: 150 uM; cefoxitin: subinhibitory; fluorescent label: GFP
# Procedure, shortened: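 Compound at 150 μM (1.5% DMSO) in 1536-well plates received 5 µL/well of pre-induced S. aureus MW2 cells mixed 1:1, gene-carrying with DsRed and gene-deleted with GFP, in LB with a daily-set subinhibitory antibiotic dose, single replicate. After 20 h unshaken at 37 °C, 90% humidity, DsRed (540/590) and GFP (485/520) were measured and scaled per plate between single-strain control medians. Plates with high untreated ratios and rows with DsRed/GFP >10 were excluded.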
row,Structure (SMILES),normalized GFP fluorescence
1,CCC1(c2cccc(O)c2)CCCCN(C)C1 (stereo not drawn) [Meptazinol HCl],0.168
2,NCC(CC(=O)O)c1ccc(Cl)cc1 (stereo not drawn),0.683
3,Nc1ccncc1,0.334
4,CCC(=O)O[C@H]1CC[C@H]2[C@@H]3CCC4=CC(=O)CC[C@]4(C)[C@H]3CC[C@]12C,0.154
5,NCC1(CC(=O)O)CCCCC1,0.647
6,CCCC(C)C1(CC)C(=O)NC(=S)NC1=O (stereo not drawn),0.288
7,c1ccc2c(c1)Nc1ccccc1S2,0.132
8,NC(=O)CN1CCCC1=O,0.168
9,C[N+]12CCC(CC1)C(OC(=O)C(O)(c1ccccc1)c1ccccc1)C2 (stereo not drawn),0.468
10,CCC(COC(=O)c1cc(OC)c(OC)c(OC)c1)(c1ccccc1)N(C)C (stereo not drawn) [Trimebutine],0.293
11,C[C@]12CC[C@@H]3c4ccc(OC(=O)N(CCCl)CCCl)cc4CC[C@H]3[C@@H]1CC[C@@H]2O,0.117
12,C=C/C=C\CC1=C(C)[C@@H](OC(=O)[C@@H]2[C@@H](/C=C(\C)C(=O)OC)C2(C)C)CC1=O.C=C/C=C\CC1=C(C)[C@@H](OC(=O)[C@@H]2[C@@H](C=C(C)C)C2(C)C)CC1=O,0.39
13,C[C@]12CC[C@H]3[C@@H](CCC4=CC(=O)CC[C@@]43C)[C@@H]1CC[C@@H]2O,0.501
14,CN1C[C@H](C(=O)N[C@]2(C)O[C@@]3(O)[C@@H]4CCCN4C(=O)[C@H](Cc4ccccc4)N3C2=O)C=C2c3cccc4[nH]cc(c34)C[C@H]21,0.435
15,C[C@@H]1[C@H](O)[C@@H](C)/C=C/C=C/CC/C=C/C=C/C=C/C=C/[C@H](O[C@H]2O[C@@H](C)[C@H](O)[C@@H](N)[C@H]2O)C[C@@H]2O[C@](O)(C[C@@H](O)[C@H](O)CC[C@@H](O)C[C@@H](O)C[C@@H](O)CC(=O)O[C@H]1C)C[C@H](O)[C@H]2C(=O)O [Nystatin (Fungicidin)],0.00493
16,CO[C@]12C[C@@H](COC(=O)c3cncc(Br)c3)CN(C)[C@@H]1Cc1cn(C)c3cccc2c13,0.411
17,CC(=O)O[C@H]1C[C@H](O[C@H]2[C@@H](O)C[C@H](O[C@H]3[C@@H](O)C[C@H](O[C@H]4CC[C@@]5(C)[C@H](CC[C@@H]6[C@@H]5C[C@@H](O)[C@]5(C)[C@@H](C7=CC(=O)OC7)CC[C@]65O)C4)O[C@@H]3C)O[C@@H]2C)O[C@H](C)[C@H]1O[C@@H]1O[C@H](CO)[C@@H](O)[C@H](O)[C@H]1O,0.391

row,Structure (SMILES),normalized GFP fluorescence
1,CC(Cc1ccc(O)cc1)NCC(O)c1cc(O)cc(O)c1 (stereo not drawn),0.322
2,Cc1c(N)nc(C(CC(N)=O)NCC(N)C(N)=O)nc1C(=O)NC(C(=O)NC(C)C(O)C(C)C(=O)NC(C(=O)NCCc1nc(-c2nc(C(=O)NCCC[S+](C)C)cs2)cs1)C(C)O)C(O[C@@H]1O[C@@H](CO)[C@@H](O)[C@H](O)[C@@H]1O[C@H]1O[C@H](CO)[C@@H](O)[C@H](OC(N)=O)[C@@H]1O)c1cnc[nH]1 (stereo partly drawn),0.114
3,Cc1cccc([C@H](C)c2c[nH]cn2)c1C [Dexmedetomidine],0.289
4,Cc1ccc(-c2nc3ccc(C)cn3c2CC(=O)N(C)C)cc1,0.38
5,COP(=O)(OC)C(O)C(Cl)(Cl)Cl (stereo not drawn),0.2
6,NCCCNCCSP(=O)(O)O,0.429
7,NC(=O)C[S@@+]([O-])C(c1ccccc1)c1ccccc1,0.234
8,CN1C(=O)C(O)N=C(c2ccccc2)c2cc(Cl)ccc21 (stereo not drawn),0.205
9,O=C(O)CCCc1ccc(N(CCCl)CCCl)cc1,0.418
10,CC[C@@H](CO)NC(=O)[C@@H]1C=C2c3cccc4c3c(cn4C)C[C@H]2N(C)C1,0.269
11,CC(C)C[C@H](CN)CC(=O)O,0.412
12,CCCC(C)(COC(N)=O)COC(=O)NC(C)C (stereo not drawn),0.54
13,Oc1ccc2c3c1O[C@H]1[C@@H](O)CC[C@@]4(O)[C@@H](C2)N(CC2CCC2)CC[C@]314,0.717
14,O=C1CC[C@@]2(O)[C@H]3Cc4ccc(O)c5c4[C@@]2(CCN3CC2CC2)[C@H]1O5,0.283
15,O=[N+]([O-])O[C@H]1CO[C@H]2[C@@H]1OC[C@H]2O[N+](=O)[O-],0.915
16,O=[N+]([O-])O[C@@H]1CO[C@H]2[C@@H]1OC[C@@H]2O,0.742
